Screening data from PubChem.
HT1080 IDH1KD tx = qHTS for induction of synthetic lethality in tumor cells producing 2HG: qHTS for the HT-1080-IDH1KD cell line | HT-1080 IDH1 knockdown viability, ATP luminescence, 48 h | hit rate 2% among 360,000 | Potency, µM (series often up to 46.1 µM), inactives show at the highest dose activity, negative = toxicity, usual class: cytotoxic | AID 686971, 2013;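 note: 0% = DMSO wells and -100% = cell-free medium wells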
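% activity derives from luminescence (CellTiter-Glo), normalised to DMSO and no-cell wells. HT-1080-IDH1KD cells, 750/well, had 48 h compound exposure at 37 °C.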
HT1080-NT tox = qHTS for induction of synthetic lethality in tumor cells producing 2HG: qHTS for the HT-1080-NT fibrosarcoma cell line; AID 686970, 2013; HT-1080-NT fibrosarcoma viability, CellTiter-Glo ATP luminescence, 48 h; hit rate 1.6% among 360,000; Potency, µM (top dose mostly 46.1 µM), for inactives: top-dose activity, negative = less viability, actives largely listed as cytotoxic;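 note: NT is the 2HG producing partner of a matched IDH1 knockdown line; 0% = DMSO-treated cells and -100% = media-only wells without cells; nearly all actives have a fitted effect of over 55% in size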
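Viability by CellTiter-Glo luminescence after 48 h compound exposure at 37C of HT-1080-NT cells (750/well, RPMI, 5% FBS). % activity scaled between DMSO wells and medium-only wells, then curve-fitted and categorized by curve class.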
SW480 rerep = A quantitative high throughput screen for small molecules that induce DNA re-replication in SW480 colon adenocarcinoma cells; SW480 DNA re-replication, Hoechst DNA content imaging, 48 h; Potency, µM (top dose mostly 46.1 µM), for the others: at the highest dose re-replication activation, most hits filed as activators; hit rate 1.8% among 340,000; note: % of control where 0% means no effect; nearly all actives have a fitted effect of over 55% in size
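Readout is total intensity of Hoechst-stained nuclei, excited at 405 nm and collected at 500-530 nm. Compound treatment lasted 48 hr at 37 C in 5% CO2 before staining.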
MCF10A rereplic = A quantitative high throughput screen for small molecules that induce DNA re-replication in MCF 10a normal breast cells; MCF 10A DNA re-replication, Hoechst nuclear intensity, 48 h; Potency, µM (doses to about 46.1 µM), for the others: top-dose activity, positive = re-replication, actives largely listed as activators; hit rate 2.9% among 350,000; AID 624296, 2012; note: % of control where 0% means no effect; nearly all actives have a fitted effect of over 50% in size
KB-3-1 tox = qHTS assay for MDR1-selective chemotherapeutics: Primary screen using the parental adenocarcinoma cell KB-3-1 | KB-3-1 viability, CellTiter-Glo ATP luminescence, 72 h | hit rate 1.4% among 400,000 | Potency, µM (highest dose often 46.1 µM), actives largely listed as cytotoxic | AID 1347075, 2019; note: % is set by controls: 0 for no effect and ±100 for the full control effect; nearly all actives have a fitted effect of over 60% in size
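Using CellTiter-Glo luminescence, growth of non-resistant KB-3-1 adenocarcinoma cells is assessed 72 h after pin-tool compound addition at 37 °C. Normalized responses across the concentration series yield fitted curves.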
KB-V1 MDR tox = qHTS assay for MDR1-selective chemotherapeutics: Primary screen using the drug-selected MDR subline cells KB-V1. KB-V1 MDR cells viability, CellTiter-Glo, 72 h. Potency, µM (top dose mostly 46.1 µM), hits mostly cytotoxic. hit rate 3.4% among 400,000. AID 1347076, 2019; note: % is set by controls: 0 for no effect and ±100 for the full control effect; nearly all actives have a fitted effect of over 60% in size
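Compound-treated KB-V1 multidrug-resistant cells, 72 h, 37 degrees C; viability by CellTiter-Glo. Fitted qHTS curves give the values.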
Numbers without * were called inactive; [ ] = dose if it differs, or a comment. Hits are enriched below; roughly 7.9% of the tested compounds scored in any of these assays. Calls come from the whole dose curve; as a rule, active = well fitted curve in the direction sought with a large enough effect; inconclusive = small, poorly fitted or top-dose-only effect, or another doubt; inactive = no such curve, though single readings can be large; an effect the other way counts as inactive or inconclusive. Potency is the fitted concentration of half-maximal effect.

`COc1ccc(NC(=O)N2CCCc3ccccc32)cc1` gave HT1080 IDH1KD tx 7.5%, HT1080-NT tox -2.1%, SW480 rerep -0.6%, MCF10A rereplic 3.8%, KB-3-1 tox inactive and KB-V1 MDR tox inactive.
For CCn1c(=O)n(CC)c2cc(N3CCCCC3)c(NC(=O)Nc3cc(Cl)ccc3OC)cc21 the results were KB-3-1 tox inactive and KB-V1 MDR tox inactive.
Nc1[nH]n2c(=O)c3c(nc2c1N=Nc1ccccc1)CCCC3 was read as HT1080 IDH1KD tx -22.9%, HT1080-NT tox -13.3%, SW480 rerep 12.5%, MCF10A rereplic inconclusive, KB-3-1 tox 11.6µM* and KB-V1 MDR tox 13µM*.
Screening N#CC1=C(N)Oc2cc(N)ccc2C1C1CC=CCC1 (centres undefined) returned HT1080 IDH1KD tx inconclusive, HT1080-NT tox inconclusive, SW480 rerep 16.4µM*, MCF10A rereplic 6.51µM*, KB-3-1 tox inconclusive and KB-V1 MDR tox 6.51µM*.
Screening O=C(CCc1ccccc1)NC(c1cccs1)c1cc(Cl)c2cccnc2c1O (centres undefined) returned HT1080 IDH1KD tx inconclusive, HT1080-NT tox inconclusive, SW480 rerep inconclusive, MCF10A rereplic inconclusive, KB-3-1 tox inconclusive and KB-V1 MDR tox 2.06µM*.
`Cc1cccc2cc(C(c3nnnn3CC3CCCO3)N3CCCc4ccccc43)c(=O)[nH]c12` (centres undefined) gave HT1080 IDH1KD tx -15.7%, HT1080-NT tox -16.4%, SW480 rerep 14.8%, MCF10A rereplic -0.2%, KB-3-1 tox inactive and KB-V1 MDR tox 18.4µM*.
For CCOc1ccccc1NC(=O)Cn1cnc2onc(-c3ccc(F)cc3)c2c1=O the results were KB-3-1 tox inactive and KB-V1 MDR tox inactive.
For C(=N\Nc1ncnc2ccccc12)/c1ccccc1 the results were HT1080 IDH1KD tx inconclusive, HT1080-NT tox 23.1µM*, SW480 rerep inconclusive, MCF10A rereplic 0.9%, KB-3-1 tox inactive and KB-V1 MDR tox inconclusive.
Screening CN1C2C=C(N(CCc3c[nH]c4ccccc34)C(=O)c3ccc(Cl)cc3)CC1CC2 (centres undefined) returned HT1080 IDH1KD tx inconclusive, HT1080-NT tox inconclusive, SW480 rerep inconclusive, MCF10A rereplic 9.8%, KB-3-1 tox inconclusive and KB-V1 MDR tox 23.1µM*.
CCC(Cc1ccccc1)NC(=O)c1ccc2nc(N3CCC(C)CC3)sc2c1 (centres undefined) was read as KB-3-1 tox inactive and KB-V1 MDR tox inactive.
For Cc1ccc(/C=C/c2ccc(=O)n(Cc3ccccc3Cl)n2)cc1 the results were HT1080 IDH1KD tx -0.8%[9.24 µM], HT1080-NT tox inconclusive, SW480 rerep -5.1%, MCF10A rereplic inconclusive, KB-3-1 tox inconclusive and KB-V1 MDR tox 20.6µM*.
Screening Cc1ccc(C(=O)/C=C/c2cn(CC(O)CN3CCc4ccccc43)c3ccccc23)cc1 (centres undefined) returned KB-3-1 tox inconclusive and KB-V1 MDR tox inactive.
For C#CC[N+](C)(C)CCCCCCCC the results were HT1080 IDH1KD tx inconclusive, HT1080-NT tox inconclusive, SW480 rerep -0.5%, MCF10A rereplic 10.9%, KB-3-1 tox 5.17µM* and KB-V1 MDR tox inactive.
`Cc1ccc(S(=O)(=O)NCCN=C(CN2CCCC2)NS(=O)(=O)c2ccc(C)cc2)cc1` gave HT1080 IDH1KD tx -2.6%, HT1080-NT tox 10.7%, SW480 rerep 6.6%, MCF10A rereplic 0.6%, KB-3-1 tox inactive and KB-V1 MDR tox 6.51µM*.
Screening CCOC(=O)c1ccc(NS(=O)(=O)c2ccc3c(c2)OCCO3)cc1 returned KB-3-1 tox inactive and KB-V1 MDR tox inactive.
Screening Cc1ccc(C)c(NC(=O)c2ccc3c(c2)CCN3S(C)(=O)=O)c1 returned HT1080 IDH1KD tx 12.3%, HT1080-NT tox 8.4%, KB-3-1 tox inactive and KB-V1 MDR tox inactive.
`COc1cccc2sc(Nc3nnc(-c4cccs4)o3)nc12` gave HT1080 IDH1KD tx inconclusive, HT1080-NT tox -28.5%, SW480 rerep 9.1%, MCF10A rereplic 23.1µM*, KB-3-1 tox inconclusive and KB-V1 MDR tox inconclusive.
`O=C(NCCOc1ccccc1)c1ccc2n[nH]nc2c1` gave HT1080 IDH1KD tx 1.9%, HT1080-NT tox 11.5%, SW480 rerep 4.61µM*, MCF10A rereplic 4.4%, KB-3-1 tox inactive and KB-V1 MDR tox inconclusive.
CCOC(=O)N1CCN(C(=O)c2ccccc2-c2ccccc2)CC1 was read as HT1080 IDH1KD tx 7.31µM*, HT1080-NT tox 10.3µM*, SW480 rerep 10.3µM*, MCF10A rereplic 8.2µM*, KB-3-1 tox 4.61µM* and KB-V1 MDR tox 4.61µM*.
For CN(Cc1ccccc1N1CCCC1)C(=O)c1cc2ccccc2o1 the results were HT1080 IDH1KD tx -6.1%, HT1080-NT tox -6.0%, SW480 rerep 8.2%, MCF10A rereplic inconclusive, KB-3-1 tox inactive and KB-V1 MDR tox inactive.
For CN(CCCNC(=O)c1cc2c(Cl)nc3ccccc3c2s1)Cc1ccccc1 the results were HT1080 IDH1KD tx 16.4µM*, HT1080-NT tox 16.4µM*, SW480 rerep 20.6µM*, MCF10A rereplic inconclusive, KB-3-1 tox inactive and KB-V1 MDR tox inactive.
O=C(CNC(=O)c1ccncc1)N/N=C/c1cc(Br)ccc1O was read as HT1080 IDH1KD tx 3.3%, HT1080-NT tox -0.1%, SW480 rerep -5.9%, MCF10A rereplic -0.1%, KB-3-1 tox inactive and KB-V1 MDR tox inactive.
`CCCC(c1nnnn1CC1CCCO1)N1CCN(c2cc(Cl)ccc2C)CC1` (centres undefined) gave HT1080 IDH1KD tx -12.5%, HT1080-NT tox -13.5%, SW480 rerep 19.4%, MCF10A rereplic 5.17µM*, KB-3-1 tox inconclusive and KB-V1 MDR tox inconclusive.
For Cc1ccc2nc(-c3ccc(C)o3)c(Nc3ccc(F)cc3)n2c1 the results were HT1080 IDH1KD tx 19.4% and HT1080-NT tox 18.6%.
`COc1ccc(OC)c(-c2nnc(NC(=O)Nc3ccc4ccccc4c3)s2)c1` gave KB-3-1 tox inactive and KB-V1 MDR tox inactive.
